A short description of assay [1]: qHTS assay to test for compound auto fluorescence at 535 nm (green) in HEK293 cells (AID 720680).
Assay [2] in a line: qHTS assay to test for compound auto fluorescence at 460 nm (blue) in HEK293 cell free culture (AID 720681). The method in brief: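 Blue fluorescence (Ex 405/Em 460 nm, triamterene-equivalent) was read immediately after pin transfer of compound or DMSO into medium (DMEM, 10% FBS) without cells.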
In general terms: Quantitative high-throughput screening tests each substance at several concentrations.

The nature of assay [3]: qHTS assay to test for compound auto fluorescence at 535 nm (green) in HEK293 cell free culture (AID 720682). The method in brief:
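Steps: dispense DMEM/10% FBS into empty wells; pin in compound or DMSO; measure fluorescence at 485/535 nm. Values are fluorescein equivalents.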

A short description of assay [4]: qHTS assay to test for compound auto fluorescence at 590 nm (red) in HEK293 cell free culture (AID 720683). The method in brief:
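Red-channel autofluorescence of compounds in culture medium (DMEM, 10% FBS), no cells, measured at 540/590 nm. Rose Bengal sodium is the reference fluorophore for equivalence.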

A short description of assay [5]: qHTS assay to test for compound auto fluorescence at 590 nm (red) in HepG2 cell free culture (AID 720684). The method in brief: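 Cell-free; medium MEM + 10% FBS; compound or DMSO added by pintool; read Ex 540/Em 590 nm; Rose Bengal sodium as red reference fluorophore.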
Assay [6] is described as follows: qHTS assay to test for compound auto fluorescence at 460 nm (blue) in HepG2 cell free culture (AID 720685). The method in brief:
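Cell-free plates of MEM plus 10% FBS received 23 nL compound or DMSO vehicle; blue-channel (405/460 nm) intensity scored against triamterene as reference fluorophore.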

A short description of assay [7]: qHTS assay to test for compound auto fluorescence at 535 nm (green) in HepG2 cell free culture (AID 720686).
Assay [8] in a line: qHTS assay to test for compound auto fluorescence at 460 nm (blue) in HepG2 cells (AID 720687). The method in brief:
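Blue-channel autofluorescence (Ex/Em 405/460 nm, triamterene-equivalent) was measured after 1 hr compound exposure at 37 C, 5% CO2. Cells were HepG2, plated overnight at 37 C in MEM plus 10% FBS.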

The target of assay [9] is Glucocorticoid receptor (Homo sapiens) (UniProt P04150). Briefly: qHTS assay to identify small molecule agonists of the glucocorticoid receptor (GR) signaling pathway (AID 720691; active = well fitted activation curve with a large enough effect in the signal ratio in the repeat runs, not every such curve was filed as active; the % refers to the signal ratio). The method in brief:
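A HeLa cervical cancer line expressing GR and a glucocorticoid response element-driven beta-lactamase gene is treated with compounds for 18 h; LiveBLAzer B/G FRET substrate is then applied and fluorescence read.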

The target is the same in assay [10]. As to the kind of experiment: qHTS assay to identify small molecule antagonists of the glucocorticoid receptor (GR) signaling pathway (AID 720692; active = well fitted inhibition curve with a large enough effect in the signal ratio in the repeat runs, not every such curve was filed as active; the % refers to the signal ratio). The method in brief:
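GRE-bla HeLa line, dex-stimulated (5 nM final). Compound exposure 18 h, 37 C. Beta-lactamase FRET read after 2 h RT substrate.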

Assay [11] in a line: qHTS assay to identify small molecule antagonists of the glucocorticoid receptor (GR) signaling pathway - cell viability counter screen (AID 720693). Note: nearly all actives have a fitted effect of over 55% in size.
Assay [12] can be described thus: qHTS assay for identifying genotoxic compounds that show differential cytotoxicity against isogenic chicken DT40 cell lines with known DNA damage response pathways - wild type cell line (AID 743012). Note: nearly all actives have a fitted effect of over 60% in size. Note: potency is the fitted concentration of half-maximal effect. The method in brief:
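300 wt DT40 cells/well; cpd (DMSO) pintool-transferred after ~0.5 h at 37 C/5% CO2; 40 h incubation; CellTiter-Glo added, 30 min RT; luminescence read.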

Assay [13] can be described thus: qHTS assay for identifying genotoxic compounds that show differential cytotoxicity against isogenic chicken DT40 cell lines with known DNA damage response pathways - Rev3 mutant cell line (AID 743014). Note: nearly all actives have a fitted effect of over 55% in size. Note: potency is the fitted concentration of half-maximal effect.
The nature of assay [14]: qHTS assay for identifying genotoxic compounds that show differential cytotoxicity against isogenic chicken DT40 cell lines with known DNA damage response pathways - Rad54/Ku70 mutant cell line (AID 743015). Note: nearly all actives have a fitted effect of over 60% in size. Note: potency is the fitted concentration of half-maximal effect.
A short description of assay [15]: qHTS assay to identify small molecule antagonists of the androgen receptor (AR) signaling pathway - cell viability counter screen (AID 743033; note: nearly all actives have a fitted effect of over 45% in size).
Assay [16] is described as follows: qHTS assay to identify small molecule antagonists of the androgen receptor (AR) signaling pathway using the MDA cell line - cell viability counter screen (AID 743041; note: nearly all actives have a fitted effect of over 45% in size). The method in brief:
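Viability read by CellTiter-Fluor fluorescence in the same wells as the antagonist screen, added after 15.5 h of a 16 h, 37C exposure. Human breast carcinoma MDA-kb2 AR-luc cells, compounds co-dosed with agonist R1881.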

Records with an inconclusive call do not appear. Calls of active or inactive are those of the source. Unless noted, calls come from the whole dose curve; as a rule, active = well fitted curve in the direction sought with a large enough effect in the repeat runs; inconclusive = weak or mixed curves; inactive = no such curve, though single readings can be large; an effect the other way counts as inactive or inconclusive.

Sequence of Glucocorticoid receptor (Homo sapiens) (P04150 whole entry, looked up): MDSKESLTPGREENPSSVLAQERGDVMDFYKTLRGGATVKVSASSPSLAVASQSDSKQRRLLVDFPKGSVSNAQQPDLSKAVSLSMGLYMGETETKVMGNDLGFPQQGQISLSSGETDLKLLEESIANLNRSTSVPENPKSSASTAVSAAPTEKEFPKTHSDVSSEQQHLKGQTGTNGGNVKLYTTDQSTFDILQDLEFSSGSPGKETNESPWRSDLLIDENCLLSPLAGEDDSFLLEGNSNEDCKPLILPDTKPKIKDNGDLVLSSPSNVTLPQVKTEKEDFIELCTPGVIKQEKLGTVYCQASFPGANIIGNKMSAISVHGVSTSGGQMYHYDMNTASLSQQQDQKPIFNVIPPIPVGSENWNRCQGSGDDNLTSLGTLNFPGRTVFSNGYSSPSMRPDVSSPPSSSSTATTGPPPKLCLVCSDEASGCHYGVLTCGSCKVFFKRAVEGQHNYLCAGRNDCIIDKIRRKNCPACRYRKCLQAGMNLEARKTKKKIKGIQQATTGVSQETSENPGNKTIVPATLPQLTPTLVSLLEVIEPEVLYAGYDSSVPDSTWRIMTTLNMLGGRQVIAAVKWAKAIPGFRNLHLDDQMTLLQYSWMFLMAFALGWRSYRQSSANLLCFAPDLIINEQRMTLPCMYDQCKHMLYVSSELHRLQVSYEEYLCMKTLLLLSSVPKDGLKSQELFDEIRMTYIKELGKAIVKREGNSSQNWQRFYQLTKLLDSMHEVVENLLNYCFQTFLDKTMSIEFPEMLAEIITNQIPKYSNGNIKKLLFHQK

Take `CCCCc1ccc(N)cc1`: the compound was classed as inactive in assay [1], in assay [3], in assay [4], in assay [5], in assay [7] and in assay [11]. For the same compound, the compound was classed as inactive in [15]. Also, the Potency result in assay [2], in assay [6], in assay [8], in [9], in assay [10] and in [12] was “inactive” throughout. Also, the Potency entry in [13], in assay [14] and in assay [16] was “inactive” each time.
Take `CCCCCCCCCCCCI`: the compound was called inactive in assay [1], in [3], in assay [4], in [5], in assay [7] and in assay [11]. In addition, in assay [15], the compound was called inactive. Besides, the Potency entry in assay [2], in assay [6], in [8], in assay [9], in assay [10] and in assay [16] was “inactive” in each case. The values for the Potency in assay [12], in assay [13] and in assay [14] were 54.7 µM (active), 7.73 µM (active) and 27.4 µM (active), respectively.
With `CC(C)=CCC/C(C)=C/C(=O)O`, the compound was called inactive in [1], in assay [3], in [4], in assay [5], in assay [7] and in assay [11]. The compound was called inactive in assay [15]. The Potency result in assay [2], in assay [6], in assay [8], in assay [9], in assay [10] and in assay [12] was “inactive” in each case. Also, the Potency entry in assay [13] and in assay [16] was “inactive” each time.
Take `CC(=O)O[C@H](CC(=O)[O-])C[N+](C)(C)C`: the compound was classed as inactive in [1], in assay [3], in assay [4], in [5], in assay [7] and in assay [11]. The compound was called inactive in assay [15]. The Potency entry in assay [2], in [6], in assay [8], in assay [9], in assay [10] and in [12] was “inactive” in each case. Besides, the Potency entry in assay [13], in assay [14] and in assay [16] was “inactive” in each case.
As to `CC(C)(O)Cc1ccccc1`, the compound was classed as inactive in [1], in assay [3], in assay [4], in assay [5], in assay [7] and in [11]. The result in [15] was inactive. In addition, the Potency result in assay [2], in assay [6], in [8], in assay [9], in assay [10] and in assay [12] was “inactive” each time. Also, the Potency result in assay [13], in [14] and in assay [16] was “inactive” each time.
For the compound `COc1cccc(OC)c1`, the compound was classed as inactive in assay [1], in assay [3], in assay [4], in assay [5], in assay [7] and in [11]. For the same compound, the result in assay [15] was inactive. Further, the Potency entry in assay [2], in [6], in assay [8], in [9], in assay [10] and in assay [12] was “inactive” each time. Besides, the Potency entry in assay [13], in [14] and in assay [16] was “inactive” each time.
Regarding `CC(C)[N+](C)(C)CC(O)COc1cccc2ccccc12` (configuration not stated), the call in [1], in [3], in [4], in [5], in assay [7] and in assay [11] was inactive. In [15], the outcome was inactive. Also, the Potency entry in assay [2], in assay [6], in [8], in assay [9], in assay [10] and in [12] was “inactive” throughout. In addition, the Potency result in assay [13], in [14] and in assay [16] was “inactive” in each case.
On to `Cc1nccn1CC1CCc2c(c3ccccc3n2C)C1=O` (configuration not stated), for which the call in [1], in assay [3], in assay [4], in assay [5], in [7] and in assay [11] was inactive. The call in [15] was inactive. Besides, the Potency entry in assay [2], in assay [6], in assay [8], in assay [9], in assay [10] and in [12] was “inactive” in each case. The Potency result in assay [13], in assay [14] and in [16] was “inactive” throughout.
